# Screening data deposited in PubChem BioAssay by several laboratories.
# Most compounds without a hit are left out; they make up all but 2.9% or so of the library.
# HIF-2a inh: HIF-2a inhibition; 786-0 RCC cells HIF-2a reporter, luciferase luminescence, overnight; inhibition, % at 18.8 µM; hit rate 0.72% among 360,000;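 active means inhibition of the luminescence signal of 40% or more relative to plate controls, in a single-dose primary screen at 18.75 µM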
# Shn3 3UTR inh: Schnurri-3 reporter inhibition in Clone20 osteoblasts. Clone20 osteoblast Shn3 3'UTR firefly luciferase, 24 h. inhibition, % at 12.5 µM. hit rate 0.52% among 360,000;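 active means mean inhibition of at least 75% with every replicate also reaching 75%; inconclusive means mean inhibition at least 75% but some replicate below; inactive means mean inhibition below 75%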
# KKLEB cytotox: CF airway cell cytotoxicity counter-screen. KKLEB CF airway cells viability, ATPlite luminescence, overnight; stronger effect = lower value; cells stimulated with P. aeruginosa culture filtrate. activity change (cytotoxicity), % at 5 µM. hit rate 0.36% among 360,000. AID 602141;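 active means corrected activity change at or below -50% at 5 µM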
# EBV LMP1 NFkB: Epstein-Barr LMP1 NF-kappaB reporter inhibition. LMP1-induced NF-kappaB luciferase reporter cells, luminescence. inhibition, % at 12.5 µM. hit rate 0.69% among 350,000. AID 504558; in the data active means inhibition above about 41%; inconclusive means no clear call, values can overlap the other calls
# Peg3 prom inh: reduces Peg3 promoter-driven luciferase expression in HeLa | HeLa PEG-Prom luciferase reporter, luminescence, overnight | inhibition, % at 20 µM | hit rate 1.7% among 360,000 | AID 588405;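 active means inhibition of at least 50% at 20 µM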
# CF NFkB block: cystic fibrosis NF-kB activation inhibition | inhibition, % at 5 µM | KKLEB NF-kB-GFP reporter, PAF-induced, GFP fluorescence overnight | hit rate 0.86% among 360,000;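 active means at least 50% inhibition at 5 µM, scaled per plate between neutral and stimulator controls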;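 further: PAF is a Pseudomonas aeruginosa culture filtrate used as stimulus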
# Hits are given with their value; n = inactive; u = inconclusive; x = no result shown.
SMILES,HIF-2a inh,Shn3 3UTR inh,KKLEB cytotox,EBV LMP1 NFkB,Peg3 prom inh,CF NFkB block
O=C(O)CC/C(=C\c1ccc(N2CCCC2)c([N+](=O)[O-])c1)c1nc2ccccc2s1,n,n,n,n,n,n
COc1ccccc1Cc1c(C2CCCCC2)nc2ccc(C)cn12,n,n,n,x,74,n
C/C(=N\Nc1ccc([N+](=O)[O-])cc1)c1ccc(C#N)cc1,n,n,n,n,n,n
CC(=O)OCC(=O)[C@@]1(O)[C@H](C)C[C@H]2[C@@H]3CCC4=CC(=O)C=C[C@]4(C)[C@@]3(F)[C@@H](O)C[C@@]21C,n,n,n,n,n,69
CC1C/C(=N\Nc2ccc(S(N)(=O)=O)cc2[N+](=O)[O-])CC(C)(C)C1 (centres undefined),n,n,n,n,n,n
C[C@@H]1C[C@@H]2OC(=O)[C@]3(C)[C@H]2[C@@H](OC3(C)O)[C@]2(C)C(=O)C=C[C@H]12 (some centres undefined),n,n,n,n,n,n
Cc1ccccc1N=Nc1ccc(O)c2ncccc12,n,u,n,44,n,n
O=C(O)c1nn(Cc2ncc(-c3cccc(Cl)c3)o2)c(=O)c2ccccc12,n,n,n,n,n,n
O=C(c1ccco1)N1CCN(C(=O)c2ccco2)C1=S,n,n,n,n,92,n
COc1cccc(NC(=O)CN(C)C(=O)c2ccc(N3CCOCC3)c([N+](=O)[O-])c2)c1,n,n,n,n,n,n
Cc1ccc(Nc2nc(NCc3ccco3)c3ccccc3n2)cc1,n,96,n,n,106,n
CCOc1ccc(C(CN2CCOCC2)C(C)=O)cc1OC (centres undefined),n,n,n,x,58.4,n
CN(C)c1ccc(-c2cc(O)c3ncccc3c2)cc1,n,n,n,n,n,n
Cc1ccc(CN(Cc2cc3cccc(C)c3[nH]c2=O)C(=S)NCCCN(C)C)cc1,n,n,n,n,87,n
Cc1ccc(S(=O)(=O)CC2CSc3nc4ccccc4n32)cc1 (centres undefined),n,90,n,n,n,n
O=C(NC1CCCCCC1)c1ccc(Cl)c(S(=O)(=O)N2CCOCC2)c1,n,n,n,n,n,n
Cc1ccc(S(=O)(=O)N2CCOCC2)cc1NC(=O)CN1CCN(C)CC1,n,n,n,n,n,n
Cc1oc2c(c1C(=O)O)C(=O)c1ccccc1C2=O,n,n,n,n,n,n
COC1C(CO)OC(n2c3c(Cl)cccc3c3c4c(c5c6cccc(Cl)c6[nH]c5c32)C(=O)NC4=O)C(O)C1O (centres undefined),n,n,n,60,n,n
N#CC(C#N)=NNc1ccc([N+](=O)[O-])cc1,n,n,n,n,n,57
O=C(/C=C/c1ccc(Br)cc1)c1ccco1,n,n,n,n,90,n
Cc1ccc(NC(=O)C2CC(Cl)=CCC2C(=O)O)c([N+](=O)[O-])c1 (centres undefined),n,n,n,n,n,n
CCc1ccc(/C(C)=N/NC(=O)c2ccc(-n3cnnn3)cc2)cc1,n,n,n,n,n,n
COc1ccc2cc(CN(CC3CCCO3)C(=O)Nc3ccccc3OC)c(=O)[nH]c2c1 (centres undefined),n,n,n,49.4,n,n
O=[N+]([O-])c1ccc(N2N=C(c3ccccc3)CC2c2ccccc2O)cc1 (centres undefined),n,n,n,n,53,n
SMILES,HIF-2a inh,Shn3 3UTR inh,KKLEB cytotox,EBV LMP1 NFkB,Peg3 prom inh,CF NFkB block
COc1ccccc1Nc1nc(NCc2ccco2)c2ccccc2n1,n,n,n,x,n,n
CCc1ccc2nc(N(CCCN(C)C)C(=O)c3ccc(S(=O)(=O)N4CCCc5ccccc54)cc3)sc2c1,n,n,n,n,106,n
O=C(/C=C/Nc1ccc(F)cc1F)c1ccco1,n,n,-58,n,n,n
CCCC(=O)NC(=S)Nc1ccccc1C(F)(F)F,n,n,n,n,n,n
COc1ccc(C=O)cc1Cn1c(C)cc(C)c(C#N)c1=O,n,n,n,n,51,n
CCOC(=O)c1c(-c2ccccc2)csc1NC(=O)c1ccc(N2C(=O)CCC2=O)cc1,n,n,-57.1,n,n,69.4
O=C(Nc1ccccc1C(=O)O)C1=NN=CC1,n,n,n,n,n,n
COc1cc(C(CCN2CCCCC2)c2c(OC)cc(OC)c3c(-c4ccccc4)cc(=O)oc23)cc(OC)c1OC (centres undefined),n,n,n,n,78.3,n
O=C(OCC(=O)N1CCOCC1)c1ccc(F)cc1Cl,n,n,n,n,n,n
CCOc1ccc(/C=C/c2c([N+](=O)[O-])c(=O)n(C)c(=O)n2C)cc1,n,n,n,n,n,n
C=CCNC(=O)/C(C#N)=C/c1c(N(Cc2ccccc2)Cc2ccccc2)nc2ccccn2c1=O,n,n,n,n,50,n
CCCCc1nnc(NC(=O)CCN2C(=O)C3CC=CCC3C2=O)s1 (centres undefined),n,n,n,n,n,n
COCC[N+]1(C)CCCCC1,n,n,n,n,n,n
S=C(NCc1ccccn1)NN=Cc1ccccn1,n,n,n,61,n,n
Cc1cc2cc(CN(CC3CCCO3)C(=S)Nc3ccccc3)c(=O)[nH]c2cc1C (centres undefined),n,90.3,n,n,n,n
CCOc1ccccc1C(=O)N(Cc1ccccc1)Cc1cc2cc3c(cc2[nH]c1=O)OCCO3,n,n,-61.8,n,61.3,n
COc1ccc(C(=O)/C(C#N)=N/Nc2ccccc2[N+](=O)[O-])cc1,n,n,n,n,n,n
O=C(Cn1nnc2ccccc2c1=O)Nc1cccc(S(=O)(=O)N2CCOCC2)c1,n,n,n,n,n,n
COC(=O)c1cc(=O)n(CCc2ccccc2F)c(=Nc2ccc(F)c(Cl)c2)s1,91,n,n,n,91,n
Cc1ccc(C#CC[N+]2(CC#Cc3ccc(C)cc3)CCCCC2)cc1,n,n,n,n,96.8,n
Cc1cc(C)cc(NC(=O)C/C(N)=N/O)c1,n,n,n,n,n,n
CCc1nnc(NC(=O)c2cccc(C(=O)Nc3nnc(CC)s3)n2)s1,n,88.1,n,n,n,n
COc1cc(-c2cnc3c(NC=O)cc(-c4ccsc4)cn23)cc(OC)c1OC,n,n,n,x,76,n
Cc1ccc(C(=O)OCC(=O)Nc2c(Cl)cc(S(N)(=O)=O)cc2Cl)o1,n,n,n,n,n,n
COc1cccc(NC(=O)CN(C)C(=O)Cn2cnc3ccccc3c2=O)c1,n,n,n,n,n,n
O=C(Nc1cnccn1)c1cccc(C(F)(F)F)c1,n,n,n,n,n,n
CCOC(=O)C1=NN(c2ccccc2C)C2=NC(C)=C(C(=O)OC)C(c3cccc(OC)c3)N12 (centres undefined),n,n,n,n,n,n
CCCCNC(=S)N(C)/N=C/c1c(F)c(F)c(F)c(F)c1F,n,n,n,n,71,n
COc1ccc(C(=O)Nc2ccc(Cl)c(S(=O)(=O)N3CCOCC3)c2)cc1,n,n,n,n,n,n
